Compounds with a hit are over-represented: about 4.8% of the library has one in this group of screens.
DAX1 inh-1 = DAX1 (NR0B1) inhibitors, primary screen, cell-based, HEK293, Gal4-DAX1, luciferase luminescence; Nuclear receptor subfamily 0 group B member 1 (Homo sapiens), P51843; HEK293 Gal4-DAX1 luciferase reporter; inhibition, % at 6.75 µM; 0.99% of 340,000 active; AID 504766, 2011;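 active = inhibition above the mean over all tested compounds plus 3 SD, cut at about 4.2% in these data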;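 note: inhibition shows as a rise in luminescence from relieved DAX1 repression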
Target sequence (P51843 207-470 limits assumed): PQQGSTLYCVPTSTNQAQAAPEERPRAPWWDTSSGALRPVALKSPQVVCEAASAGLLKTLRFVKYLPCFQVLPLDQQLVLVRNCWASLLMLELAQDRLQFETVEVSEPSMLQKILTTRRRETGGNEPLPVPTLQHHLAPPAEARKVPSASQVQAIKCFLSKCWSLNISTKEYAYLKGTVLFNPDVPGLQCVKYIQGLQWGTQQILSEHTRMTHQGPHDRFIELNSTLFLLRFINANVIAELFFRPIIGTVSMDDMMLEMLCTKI
ssDAF-12 act = S. stercoralis DAF-12 nuclear receptor activators, primary screen, cell-based, luminescence, HEK293, GRIP1 co-expression, lit1-tk-luc | Nuclear hormone receptor DAF-12 (Strongyloides stercoralis) | HEK293 ssDAF-12/GRIP1 lit1-tk-luc reporter; % of 3 µM dafachronic acid response | activation, % at 6.8 µM | 1% of 370,000 active;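 active = activation above the mean over all tested compounds plus 3 SD, cut at about 0.9% in these data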
hgDAF-12 ag = H. glycines DAF-12 receptor agonists, primary screen, cell-based, luminescence, HEK293, GAL4 fusion, UAS-luciferase | Nuclear hormone receptor DAF-12 (Heterodera glycines), GAL4 fusion | HEK293 GAL4-hgDAF12 UAS-luciferase reporter, agonist luminescence; normalized to butyrate control | activation, % at 6.8 µM | 1.8% of 370,000 active;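 active = activation above a cutoff set at the mean of all screened compounds plus 3 SD, cut at about 10% in these data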
Rev-erbA mod = modulators of Rev-erb alpha DNA binding, primary screen, biochemical, FITC-DNA, fluorescence polarization, uHTS. activity, % at 10 µM. AID 1259318, 2017. Nuclear receptor subfamily 1 group D member 1 (Homo sapiens), P20393. Rev-erbα–FITC-DNA binding, 90 min. 0.79% of 370,000 active;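 active = activity above about 14%, limit read from the data; passing the limit was not always enough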
DAX1 inh-2 = DAX1 (NR0B1) inhibitors on StAR promoter, primary screen, cell-based, luminescence, SF-1 (NR5A1), full-length DAX-1; HEK293T StAR-luciferase reporter, SF-1/DAX-1 repression relief; inhibition, % at 6.8 µM; 1.1% of 370,000 active;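 active = inhibition above the mean over all tested compounds plus 3 SD, cut at about 3.6% in these data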;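 note: higher inhibition means more luminescence from relief of DAX-1 repression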
hcDAF12 agonist = H. contortus DAF-12 nuclear receptor activators, primary screen, cell-based, luminescence, HEK293, lit1-tk-luc reporter; HEK293 hcDAF-12 lit1-tk-luc reporter; 0% DMSO, 100% Δ7-dafachronic acid; activation, % at 6.8 µM; 1.4% of 370,000 active;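 active = activation above the mean of all tested compounds plus 3 SD, cut at about 5.5% in these data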
Hits are given with their value; - = inactive; . = not tested or not shown.

SMILES	DAX1 inh-1	ssDAF-12 act	hgDAF-12 ag	Rev-erbA mod	DAX1 inh-2	hcDAF12 agonist
COC(=O)[C@H](C(C)C)N1Cc2nnn(CC3CCCCC3)c2-c2cc(F)ccc2S1(=O)=O	.	-	-	-	-	-
CC(=O)N1CCN=C1SCc1ccccc1Cl	5.0	-	-	-	-	-
CN(C)c1ccc(/C=C(\C#N)C(=O)c2ccccc2)cc1	-	-	-	-	-	-
CCC1CCCCN1C(=O)CSc1nnc(-c2ccco2)o1 (stereo not given)	-	1.0	-	-	-	-
CCOC(=O)CCCNC(=O)OC1CC2CC1[C@H]1CCCCN1[C@H]2Cc1ccccc1 (stereo not given in full)	.	-	-	-	-	-
Cc1ccc(CNC(=O)CCc2ccc(S(=O)(=O)NC3CCCCC3)cc2)cc1	-	-	-	-	-	5.8
Cc1cccc(C(=O)NNC2=C(C(=O)C(F)(F)F)CCC2)c1O	-	-	12	-	-	-
COc1cccc(OCc2cc(C(=O)N3CCN(C4CCCC4)CC3)no2)c1	-	-	-	-	-	-
Nc1nc(CSc2nc3ccccc3[nH]2)cs1	4.6	-	-	-	-	-
O=C(N[C@@H](Cc1cccnc1)C(=O)N1CCC[C@H]1C(=O)NCCc1ccccc1Cl)C1CC1	.	-	-	-	-	-
CCCCN1C(=O)/C(=C2\SC(N3CCCCC3)=NC2=O)c2ccccc21	4.3	-	-	-	-	-
COC(=O)CN1C(=O)C(O)(CC(=O)c2ccc(C)cc2)c2cc(Br)ccc21 (stereo not given)	4.5	-	-	-	-	-
CC1CCCCC1NC(=O)COC(=O)C12CC3CC(CC(Cl)(C3)C1)C2 (stereo not given)	6.0	-	-	-	-	-
COc1ccc(NC(=O)c2ccc3ccccc3c2OC)cc1	4.4	-	-	-	-	-
O=C(Cc1ccccc1)N1CCc2ccccc21	-	-	-	-	-	-
CC(c1nc2ccccc2[nH]1)N(C(=O)C1=NNC(=O)CC1)c1ccccc1 (stereo not given)	.	1.4	-	-	-	-
COC(=O)c1ccccc1NC(=O)NCC1CCN(Cc2ccc(OC)cc2)CC1	.	-	-	-	-	-
O=C(O)c1ccc2c(c1)SC1=NS(=O)(=O)CCN12	-	-	-	-	-	-
N#C/C(Cn1c[n+](NC(=O)Nc2ccccc2)cn1)=N/O	4.7	-	-	-	-	-
O=[N+]([O-])c1cccc(C=NNc2ccccc2)c1	-	-	-	-	-	-
NC(=O)NN=C(C1CC1)C1CC1	4.9	-	-	-	-	-
CC(C)C[C@H](NC(=O)c1cccs1)C(=O)N1CCC[C@H]1C(=O)NCc1ccccc1	.	-	-	-	-	-
CC(=O)c1cccc(NC(=S)Nc2cccc3ccccc23)c1	-	-	-	-	-	-
O=C(NN=Cc1ccc2c(c1)OCO2)NN=Cc1ccc2c(c1)OCO2	-	-	-	-	-	-
O=C(NCCN1CCOCC1)c1cc(Br)ccc1Cl	-	1.1	-	-	-	-
SMILES	DAX1 inh-1	ssDAF-12 act	hgDAF-12 ag	Rev-erbA mod	DAX1 inh-2	hcDAF12 agonist
CCOC(=O)[C@]12CCCC=C1N(Cc1ccc(OC)cc1)C(=O)[C@@H]2CC(=O)N1CCN(C(=O)c2ccco2)CC1	.	-	-	-	-	-
O=c1c2ccccc2oc2cc(-c3ccc4[nH]ccc4c3)ccc12	-	-	11	-	-	-
Oc1ccc2ccccc2c1	.	.	.	-	.	.
O=C(NNC1=C(C(=O)C(F)(F)F)CCC1)c1cccnc1	-	-	-	-	-	-
COc1ccc(S(=O)(=O)N2CCCC2CNC(=O)C(=O)Nc2ccc(C)cc2)cc1 (stereo not given)	-	-	-	-	-	-
CN1C(=O)SC(Nc2ccccc2)C1=O (stereo not given)	-	-	-	-	-	-
NC(=O)C1CCN(c2nc(-c3ccc4ccccc4c3)cs2)CC1	-	-	-	-	-	-
COc1cc2c(c(OC)c1)C(=O)O[C@H](C)C[C@@H]1O[C@H]1CCCCC(=O)C2	.	-	-	-	-	-
COC(=O)[C@]12C[C@H](CC(=O)NCc3cccs3)C(=O)N(Cc3ccco3)C1=C[C@H](C(C)C)O[C@@H]2C1CC1	.	-	-	-	-	-
C=CCN1[C@H](CC(C)C)COc2cc(F)ccc2S1(=O)=O	.	-	-	-	-	-
C[C@H]1[C@H](NC(=O)c2ccc(Cl)cc2)CC[C@@]23CCCN2C(=O)CCC[C@@H]13	.	-	-	-	.	-
CNC(=O)CN(c1ccc(F)cc1)S(=O)(=O)c1cc(C)ccc1OC	4.3	-	-	-	-	-
Cc1c[nH]c2cccc(-c3ccc4c(c3)OCO4)c12	.	-	-	-	-	-
CCc1ccc(Nc2ncc3c(n2)CC(C)(C)CC3=O)cc1	7.1	-	-	-	-	-
O=C(O)Cn1c(SCc2cccc3ccccc23)nc2ccccc21	-	-	-	-	-	6.1
O=C(O)CC(NC(=O)c1ccccc1NC(=O)c1ccccc1)C(=O)O (stereo not given)	-	-	-	-	-	-
CCOC(=O)Cc1c(Sc2ccccc2)c2cc(C)ccc2n1C	-	-	-	-	-	-
Cn1c(SCC(=O)N/N=C/c2ccco2)nc2ccccc21	-	-	-	-	-	-
COc1ccc(C(=O)CSC#N)cc1OC	-	-	13	-	-	-
Cc1cc(C)cc(C(=O)OCC(=O)NCc2cccs2)c1	-	-	-	-	-	-
CC1(C)CC(=O)c2sc(N3CCCCC3)nc2C1	-	-	-	-	-	-
C=CCn1c(SCC(=O)NCCc2ccccc2)nc2c([nH]c3ccccc32)c1=O	-	1.0	-	-	-	-
CN(C)S(=O)(=O)c1ccc(/C(O)=C2/C(=O)C(=O)N(CCCN3CCOCC3)C2c2ccncc2)cc1 (stereo not given)	5.1	-	-	-	-	-
CC(=O)Nc1ccc(C(=O)COC(=O)c2cccs2)c(F)c1	-	-	10.7	-	-	-
O=C(COC(=O)CNS(=O)(=O)c1ccc(F)c(F)c1F)NC1CC1	-	-	-	-	-	-
O=C(O)c1ccc(/C=N/Nc2nnnn2-c2ccccc2)cc1	-	1.6	-	-	-	-
COc1cccc(/C=N/NC(=O)c2c(C)nc3ccc(Br)cn23)c1	6.4	-	-	.	-	-
O=C(COC(=O)c1ccccc1-n1cnnn1)c1ccc(F)c(F)c1	-	0.9	-	-	4.0	-
